{"source": "paper PMC8384837", "about": "“Expanding the binding specificity for RNA recognition by a PUF domain”", "test_in_all_cases": "yeast three-hybrid, YBZ-1, SC-Leu-His + 0.5 mM 3-AT, 4 days", "settings_in_all_cases": "tags: N-Gal4 AD-HA kept; label: inside an RPR1-promoter hybrid RNA with tandem MS2 sites; ssRNA", "key": {"PUM1 PUF domain R4-GPG": {"target": "PUM1 PUF domain R4-GPG (Homo sapiens, UniProt Q14671 828-1176, N971G;H972P;Q975G)", "procedure,_shortened": "(§1)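 Repeat regions from input (SC-Leu) and selection (SC-Leu-His + 0.5 mM 3-AT) plates were PCR-amplified and Illumina-sequenced after four days of growth. The cells were strain YBZ-1 with a LexA–MS2 coat fusion and a HIS3 reporter, co-expressing Pumilio-1 PUF domain libraries and matching RNA elements from a centromeric plasmid. The interaction score is the log change in variant frequency from input to selection, taken in log2 with a pseudocount of 1 for absent variants.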"}, "PUM1 PUF domain R1-RAT": {"target": "PUM1 PUF domain R1-RAT (Homo sapiens, UniProt Q14671 828-1176, S863R;R864A;Q867T)", "procedure,_shortened": "as §1"}, "PUM1 PUF domain R1-NLR": {"target": "PUM1 PUF domain R1-NLR (Homo sapiens, UniProt Q14671 828-1176, S863N;R864L;Q867R)", "procedure,_shortened": "as §1"}, "PUM1 PUF domain R6-TFG": {"target": "T1, PUM1 PUF domain R6-TFG (Homo sapiens, UniProt Q14671 828-1176, N1043T;Y1044F;Q1047G)", "T1 sequence": "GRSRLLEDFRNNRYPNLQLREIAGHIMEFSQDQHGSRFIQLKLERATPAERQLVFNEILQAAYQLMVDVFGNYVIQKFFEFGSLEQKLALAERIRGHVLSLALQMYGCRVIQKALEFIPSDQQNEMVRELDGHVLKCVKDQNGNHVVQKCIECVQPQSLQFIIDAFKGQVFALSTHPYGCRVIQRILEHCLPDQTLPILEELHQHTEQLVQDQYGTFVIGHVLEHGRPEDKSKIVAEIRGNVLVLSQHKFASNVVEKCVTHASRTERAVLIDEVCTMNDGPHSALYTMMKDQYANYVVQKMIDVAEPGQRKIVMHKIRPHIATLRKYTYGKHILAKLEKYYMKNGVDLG", "procedure,_shortened": "as §1"}, "PUM1 PUF domain R8-RRQ": {"target": "PUM1 PUF domain R8-RRQ (Homo sapiens, UniProt Q14671 828-1176, N1122R;Y1123R)", "procedure,_shortened": "as §1"}, "PUM1 PUF domain R5-DFY": {"target": "PUM1 PUF domain R5-DFY (Homo sapiens, UniProt Q14671 828-1176, C1007D;R1008F;Q1011Y)", "procedure,_shortened": "as §1"}, "PUM1 PUF domain R5-RNT": {"target": "PUM1 PUF domain R5-RNT (Homo sapiens, UniProt Q14671 828-1176, C1007R;R1008N;Q1011T)", "procedure,_shortened": "as §1"}, "PUM1 PUF domain R8-KRG": {"target": "PUM1 PUF domain R8-KRG (Homo sapiens, UniProt Q14671 828-1176, N1122K;Y1123R;Q1126G)", "procedure,_shortened": "as §1"}, "PUM1 PUF domain R3-GRY": {"target": "PUM1 PUF domain R3-GRY (Homo sapiens, UniProt Q14671 828-1176, C935G;Q939Y)", "procedure,_shortened": "as §1"}, "PUM1 PUF domain R5-KFK": {"target": "PUM1 PUF domain R5-KFK (Homo sapiens, UniProt Q14671 828-1176, C1007K;R1008F;Q1011K)", "procedure,_shortened": "as §1"}}, "data": [{"sequence": "GGCUAGAACUAGUGGAUCCCCCGGCGCCCGGCGGCUCGAGCCCGGGUAAGUGUACAUAGUCUGCAUGCCGCCGGGCGCCAUGCCUGCAGGUCGACUCUAGAAAACAUG", "values": [{"measurement": "binding signal", "setting": "PUM1 PUF domain R4-GPG", "result": "2.28 log2 enrichment (interaction score)"}]}, {"sequence": "GGCUAGAACUAGUGGAUCCCCCGGCGCCCGGCGGCUCGAGCCCGGGUAAGUGUAAAUUGUCUGCAUGCCGCCGGGCGCCAUGCCUGCAGGUCGACUCUAGAAAACAUG", "values": [{"measurement": "binding signal", "setting": "PUM1 PUF domain R1-RAT", "result": "3.04 log2 enrichment (interaction score)"}, {"measurement": "binding signal", "setting": "PUM1 PUF domain R1-NLR", "result": "3.68 log2 enrichment (interaction score)"}]}, {"sequence": "GGCUAGAACUAGUGGAUCCCCCGGCGCCCGGCGGCUCGAGCCCGGGUAAGUGUAUAUAGUCUGCAUGCCGCCGGGCGCCAUGCCUGCAGGUCGACUCUAGAAAACAUG", "values": [{"measurement": "binding signal", "setting": "PUM1 PUF domain R4-GPG", "result": "2.98 log2 enrichment (interaction score)"}]}, {"sequence": "GGCUAGAACUAGUGGAUCCCCCGGCGCCCGGCGGCUCGAGCCCGGGUAAGUGUAAAUAGUCUGCAUGCCGCCGGGCGCCAUGCCUGCAGGUCGACUCUAGAAAACAUG", "values": [{"measurement": "binding signal", "setting": "PUM1 PUF domain R6-TFG", "result": "5.01 log2 enrichment (interaction score)"}, {"measurement": "binding signal", "setting": "PUM1 PUF domain R8-RRQ", "result": "1.1 log2 enrichment (interaction score)"}, {"measurement": "binding signal", "setting": "PUM1 PUF domain R4-GPG", "result": "5.02 log2 enrichment (interaction score)"}, {"measurement": "binding signal", "setting": "PUM1 PUF domain R5-DFY", "result": "2.71 log2 enrichment (interaction score)"}, {"measurement": "binding signal", "setting": "PUM1 PUF domain R5-RNT", "result": "2.05 log2 enrichment (interaction score)"}, {"measurement": "binding signal", "setting": "PUM1 PUF domain R8-KRG", "result": "1.8 log2 enrichment (interaction score)"}, {"measurement": "binding signal", "setting": "PUM1 PUF domain R3-GRY", "result": "4.27 log2 enrichment (interaction score)"}]}, {"sequence": "GGCUAGAACUAGUGGAUCCCCCGGCGCCCGGCGGCUCGAGCCCGGGUAAGUGUAAAUCGUCUGCAUGCCGCCGGGCGCCAUGCCUGCAGGUCGACUCUAGAAAACAUG", "values": [{"measurement": "binding signal", "setting": "PUM1 PUF domain R1-RAT", "result": "4.37 log2 enrichment (interaction score)"}]}, {"sequence": "GGCUAGAACUAGUGGAUCCCCCGGCGCCCGGCGGCUCGAGCCCGGGUAAGUGUCAAUAGUCUGCAUGCCGCCGGGCGCCAUGCCUGCAGGUCGACUCUAGAAAACAUG", "values": [{"measurement": "binding signal", "setting": "PUM1 PUF domain R5-RNT", "result": "2.85 log2 enrichment (interaction score)"}]}, {"sequence": "GGCUAGAACUAGUGGAUCCCCCGGCGCCCGGCGGCUCGAGCCCGGGUAAGUGUUAAUAGUCUGCAUGCCGCCGGGCGCCAUGCCUGCAGGUCGACUCUAGAAAACAUG", "values": [{"measurement": "binding signal", "setting": "PUM1 PUF domain R5-KFK", "result": "5.11 log2 enrichment (interaction score)"}, {"measurement": "binding signal", "setting": "PUM1 PUF domain R5-DFY", "result": "4.07 log2 enrichment (interaction score)"}, {"measurement": "binding signal", "setting": "PUM1 PUF domain R5-RNT", "result": "3.11 log2 enrichment (interaction score)"}]}, {"sequence": "GGCUAGAACUAGUGGAUCCCCCGGCGCCCGGCGGCUCGAGCCCGGGUAAGCGUAAAUAGUCUGCAUGCCGCCGGGCGCCAUGCCUGCAGGUCGACUCUAGAAAACAUG", "values": [{"measurement": "binding signal", "setting": "PUM1 PUF domain R8-RRQ", "result": "2.97 log2 enrichment (interaction score)"}, {"measurement": "binding signal", "setting": "PUM1 PUF domain R8-KRG", "result": "4.19 log2 enrichment (interaction score)"}]}, {"sequence": "GGCUAGAACUAGUGGAUCCCCCGGCGCCCGGCGGCUCGAGCCCGGGUAAGUGUAAAUGGUCUGCAUGCCGCCGGGCGCCAUGCCUGCAGGUCGACUCUAGAAAACAUG", "values": [{"measurement": "binding signal", "setting": "PUM1 PUF domain R1-RAT", "result": "2.45 log2 enrichment (interaction score)"}]}]}
